Bioassay records (PubChem)
Only some compounds are listed: those with a hit (about 1.2% of all), similar ones and a draw of the others.
NCOA2 inhibitor = inhibition of GAL4-SRC2 driven luciferase reporter, primary screen, SRC2 inhibitor project, cell-based, luminescence; Nuclear receptor coactivator 2 (Homo sapiens), Q15596; HEK293 GAL4-SRC2 luciferase reporter; inhibition, % at 9 µM; 370,000 tested, 0.17% active;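 active means inhibition above the mean inhibition of all tested compounds plus 3 SD, set per campaign, cut at about 52% in these data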;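 further: 0% = DMSO treated cells and 100% = cells given Gossypol at 36 µM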
NCOA3 inh = SRC3 coactivator transcriptional activity inhibitors, primary screen, cell-based, luminescence. HEK293 GAL4-SRC3 luciferase reporter. inhibition, % at 3.6 µM. 360,000 tested, 0.17% active;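 active means inhibition above a per-campaign cutoff, the mean of all compounds plus 3 SD, cut at about 60% in these data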;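 further: 0% = DMSO-treated cells and 100% = gossypol-treated cells at 36 µM; higher means less SRC3-driven luciferase light from the GAL4 reporter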
NCOA1 inh = SRC1 coactivator transcriptional activity inhibitors, primary screen, cell-based, luminescence | Nuclear receptor coactivator 1 (Homo sapiens), Q15788 | HEK293 GAL4-SRC1 luciferase reporter | inhibition, % at 3.6 µM | 360,000 tested, 0.12% active;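 active means inhibition above the campaign mean plus 3 SD, with each screening campaign given its own cutoff, cut at about 60% in these data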;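 further: 0% = DMSO treated cells and 100% = gossypol at 36 µM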
Shn3 3UTR inh = reduction of Shn3 3'UTR firefly luciferase signal, primary screen, Schnurri-3 inhibitor project, cell-based, Clone20 osteoblasts, set 2. inhibition, % at 12.5 µM. Clone20 osteoblast Shn3 3'UTR firefly luciferase, 24 h. 360,000 tested, 0.52% active. AID 588674, 2011;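 active means mean inhibition of at least 75% with every replicate also reaching 75%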;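 further: 0% = median of neutral control wells and 100% = pilot-screen positive control compound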
LRH-1 inv ag = LRH-1 (NR5A2) inverse agonists, primary screen, cell-based, luminescence, HEK293T, StAR-luciferase reporter; Nuclear receptor subfamily 5 group A member 2 (Homo sapiens), O00482; LRH-1 transfected, 24 h; inhibition, % at 3.6 µM; 360,000 tested, 0.13% active; AID 602396, 2012;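 active means inhibition above the mean inhibition of all tested compounds plus 3 SD, cut at about 73% in these data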;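 further: 0% = DMSO wells and 100% = reporter-only cells lacking LRH-1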
Target sequence (O00482 whole entry, looked up): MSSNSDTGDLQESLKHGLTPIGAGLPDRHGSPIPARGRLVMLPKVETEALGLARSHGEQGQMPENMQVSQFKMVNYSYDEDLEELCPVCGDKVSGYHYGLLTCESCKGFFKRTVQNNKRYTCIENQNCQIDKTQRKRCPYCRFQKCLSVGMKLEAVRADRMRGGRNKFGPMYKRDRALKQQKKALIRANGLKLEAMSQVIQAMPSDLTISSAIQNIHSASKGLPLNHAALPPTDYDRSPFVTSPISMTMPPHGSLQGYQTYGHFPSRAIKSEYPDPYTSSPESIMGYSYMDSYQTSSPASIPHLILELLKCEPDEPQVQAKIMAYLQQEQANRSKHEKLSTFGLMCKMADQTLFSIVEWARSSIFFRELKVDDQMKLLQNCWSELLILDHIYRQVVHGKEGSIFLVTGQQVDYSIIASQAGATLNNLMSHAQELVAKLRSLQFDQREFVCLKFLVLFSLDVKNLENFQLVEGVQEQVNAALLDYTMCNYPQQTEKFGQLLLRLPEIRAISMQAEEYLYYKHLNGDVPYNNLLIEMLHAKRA
EBV LMP1 NFkB = EBV LMP1-driven NF-kappaB luciferase reporter inhibitors, primary screen, cell-based, luminescence, single point. LMP1-induced NF-kappaB luciferase reporter cells. 350,000 tested, 0.69% active. inhibition, % at 12.5 µM; in the data active means inhibition above about 41%;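 further: 0% = neutral control wells and 100% = reference inhibitor control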
Starred values were filed as active, the others as inactive; ? = inconclusive; / = not tested or not shown.

SMILES	NCOA2 inhibitor	NCOA3 inh	NCOA1 inh	Shn3 3UTR inh	LRH-1 inv ag	EBV LMP1 NFkB
CN(C)S(=O)(=O)c1ccc(-c2csc(N/N=C/c3ccco3)n2)cc1	30.3	73.3*	58.9	34.1	1.4	24.5
FCCCOc1ccc(-c2nccc(-c3ccccn3)n2)cc1	4.4	-5.6	-22.9	-20.6	-35.0	-6.2
CCc1ccc(Nc2n[n+](-c3ccccc3)c(-c3c(Cl)cccc3Cl)s2)cc1	-2.4	3.8	1.2	91.8*	-3.5	43.7*
COC(=O)C1CN(C2CCCC2)CCS(=O)(=O)N1Cc1ccc(OC)cc1 (stereo unspecified)	20.4	/	/	/	/	/
COc1ccc(CN2C(=O)c3ccnn3CC2(C)c2nnnn2-c2c(C)cccc2C)cc1 (stereo unspecified)	3.4	/	/	/	/	/
CCC(/C=C1\Sc2ccc(OC)cc2N1CCO)=C\c1sc2ccc(OC)cc2[n+]1CCO	5.3	15.5	-9.9	15.0	10.0	45.8*
COC(=O)C1C=CC(OC2OC(COC(C)=O)C(OC(C)=O)C(OC(C)=O)C2OC(C)=O)n2c(=O)n(-c3ccccc3)c(=O)n21 (stereo unspecified)	15.9	-20.1	-21.8	97.1*	-8.2	-4.2
CCOc1ccccc1NC(=O)Cn1c(=O)sc2ccccc21	-3.3	9.3	15.1	11.6	-1.3	64.2*
CCOc1cc(/C=N/Nc2cc(C)nc(-n3nc(C)cc3C)n2)ccc1O	-2.5	26.1	-18.0	?	13.4	70.4*
O=S1(=O)c2c(cccc2N2CC[C@H](O)C2)O[C@H]2CCN1C2	-5.2	/	/	/	/	/
Cc1cc(C)c(CN2CCN(C(=O)Cn3cc(C)c(=O)[nH]c3=O)CC2)c(C)c1	18.7	/	/	/	/	/
O=C(NCCc1ccccc1Cl)[C@@H]1CCCN1C(=O)[C@H](Cc1cccnc1)NC(=O)N1CCOCC1	4.3	/	/	/	/	/
Cc1csc(NC(=O)c2ccc3ccccc3n2)n1	-37.7	-98.2	-84.8	-49.6	-108.8	-27.5
N#CC1=C(N)N2C(=C(C#N)C1c1ccc(Br)cc1)Nc1ccccc12 (stereo unspecified)	-11.9	/	/	/	/	/
COc1ccc(NC(=O)c2ccccn2)cc1	/	-38.6	-79.6	23.1	-126.1	52.2*
CCOC(=O)c1ccc(NC(=O)c2nc(SC)ncc2Cl)cc1	-12.6	-9.0	-13.3	9.8	1.4	0.8
Cc1nc(SCc2cccc(C(=O)O)c2)nc2c1CCCC2	53.1*	-46.8	-48.5	29.3	-42.8	2.9
O=C1CC(C(=O)Nc2ccccc2)C2(CCCCC2)O1 (stereo unspecified)	15.8	5.0	-7.2	-8.1	1.9	65.3*
CCCCC(=O)NC(c1ccccc1OC)c1ccc2cccnc2c1O (stereo unspecified)	36.8	31.9	18.3	93.9*	38.2	66.4*
CC(C)c1cc(NC(=O)c2ccccc2)cc(C(C)C)c1O	5.8	0.9	3.9	22.8	7.7	58.9*
COc1ccc(N2CCN(CCNC(=O)c3c(C)cc(=O)oc3C)CC2)cc1	21.6	-5.8	2.2	8.3	-2.6	50.7*
CC(Sc1nc2ccccc2c(=O)n1C)C(=O)N(C)C1CCCCC1 (stereo unspecified)	25.8	12.1	17.6	88.5*	27.9	23.4
O=C(NC1CCCCN(Cc2ccc(Cl)cc2)C1=O)c1cccs1 (stereo unspecified)	-24.3	/	/	/	/	/
Cc1cccc(C(=O)O/N=C(\N)c2ccccn2)c1	47.8	-43.9	-20.6	46.2	-6.6	37.9
O=C1C=CC(=O)c2c(O)c(N3CCN(CCOCCO)CC3)c(Br)c(O)c21	-26.8	4.6	-15.0	92.9*	-5.8	82.0*
SMILES	NCOA2 inhibitor	NCOA3 inh	NCOA1 inh	Shn3 3UTR inh	LRH-1 inv ag	EBV LMP1 NFkB
Cc1ccc2nc(NCC(=O)O)nc(-c3ccccc3)c2c1	4.6	-2.9	12.0	25.2	10.2	3.4
CCN1/C(=C/C=C/c2oc3ccc(-c4ccccc4)cc3[n+]2CC)Oc2ccc(-c3ccccc3)cc21	28.8	48.3	58.9	96.0*	66.6	43.5*
O=C1/C(=C/c2ccc(N3CCOCC3)o2)SC(=Nc2ccccc2)N1CCc1c[nH]c2ccccc12	/	31.1	7.7	96.9*	29.5	15.5
O=C(NC(c1ccccc1)c1cc(Cl)c2cccnc2c1O)c1cccnc1 (stereo unspecified)	-3.2	/	/	/	/	/
COC(=O)[C@H]1[C@@H](O)[C@@]2(O)c3c(OC)cc(OC)cc3O[C@@]2(c2ccc(OC)cc2)[C@@H]1c1ccc(F)cc1	62.5*	/	/	/	/	/
O=C(N/N=C(/CC(=O)c1cccs1)C(F)(F)F)c1ccc(O)cc1	10.0	-4.4	9.3	14.2	-16.8	49.4*
O=C(N=C1N(CC2CC2)CC2(C=C3CCCCC3n3c(=O)n(-c4ccccc4)c(=O)n32)N1C(=O)OCc1ccccc1)c1ccccc1 (stereo unspecified)	1.6	/	/	/	/	/
COC(=O)[C@]12C[C@H](CC(=O)NCC34CC5CC(CC(C5)C3)C4)C(=O)N(Cc3ccccc3)C1=C[C@H](C1CCCC1)O[C@@H]2C	-37.9	/	/	/	/	/
COC(=O)[C@]1(CNC(=O)c2cc(F)ccc2F)CC(=O)N(C)[C@@H]1c1ccccc1	26.8	/	/	/	/	/
CN(CCCOC(=O)c1occ2ccccc12)C1CN(Cc2cn(Cc3ccccc3Cl)nn2)S(=O)(=O)C1 (stereo unspecified)	-29.2	/	/	/	/	/
COC(=O)[C@]12C[C@H](CC(=O)N3CCCC3)C(=O)N(Cc3ccccc3)C1=C[C@H](C1CCCC1)O[C@@H]2C	-1.9	/	/	/	/	/
CCOC(=O)CC[C@@H]1CC[C@]2(CCCN(C(=O)C3CCCC3)C2)O1	10.0	/	/	/	/	/
Cn1ncc(Cl)c1C(=O)NC1CCCC1	14.7	8.6	3.7	2.1	9.5	52.8*
Fc1cccc(Cl)c1/C=N/n1c(-c2cccnc2)n[nH]c1=S	-23.6	-0.7	-17.8	1.0	2.1	52.0*
CCN(CC)S(=O)(=O)c1ccc(N2CCOCC2)c(NC(=O)c2nn(C(C)C)c(=O)c3ccccc23)c1	21.2	2.8	2.1	86.1*	-8.1	-16.9
Cc1ccc(NC(=O)c2ccccc2)cc1	-59.4	-87.3	-99.2	-74.7	-177.9	-10.1
CCOc1ccccc1C(=O)Nc1ccc(C(=O)NCC2COc3ccccc3O2)cc1 (stereo unspecified)	5.3	/	/	/	/	/
O=C1c2ccccc2C(=O)c2c(Nc3ccc(CCO)cc3)ccc(O)c21	6.8	-5.6	-1.1	10.7	-6.1	-6.8
CC1(C)CC(=O)C2=C(C1)OC1=C(C(=O)CC(C)(C)C1)C2c1ccc(O)cc1O	-6.8	13.1	14.2	93.8*	39.0	1.4
c1ccn2cc(-c3ccc4c(c3)OCCO4)nc2c1	0.2	-48.9	-65.5	-3.2	-73.7	56.5*
Clc1ccc2nc(-c3ccccc3)cn2c1	-48.9	-84.2	-61.9	-0.4	-128.3	-2.9
O=C(Nc1ccc(N2CCCC2)c(Cl)c1)c1ccco1	-25.1	-36.5	-107.1	-13.5	-129.7	0.6
CCCN(c1ccc(OCC)cc1)c1ncnc2nc[nH]c12	25.2	24.0	22.9	14.3	1.0	15.8
O=C(CCl)N(c1ccc(Cl)cc1)c1c[nH]c2ccccc12	24.1	27.4	-44.1	98.0*	43.6	?
